The supplement of paper PMC11732987, “Enantioselective OTUD7B fragment discovery through chemoproteomics screening and high-throughput optimisation” (Communications Chemistry, 2025)

Columns and labels:
Experiment in all cases: log2 ratio of Biotin-Ahx-Ub-VS probe labelling (fragment/DMSO); higher = less target engagement (more negative = stronger competition), active = hit call of the paper (q ≤ 0.05, log2 ratio ≤ -1)
Conditions in all cases: compound concentration: 200 uM; treatment time: 3 h
[1] = target: USP34 (UniProt Q70CQ2)
Chain of USP34 (Q70CQ2 whole entry, the tested form may be a part): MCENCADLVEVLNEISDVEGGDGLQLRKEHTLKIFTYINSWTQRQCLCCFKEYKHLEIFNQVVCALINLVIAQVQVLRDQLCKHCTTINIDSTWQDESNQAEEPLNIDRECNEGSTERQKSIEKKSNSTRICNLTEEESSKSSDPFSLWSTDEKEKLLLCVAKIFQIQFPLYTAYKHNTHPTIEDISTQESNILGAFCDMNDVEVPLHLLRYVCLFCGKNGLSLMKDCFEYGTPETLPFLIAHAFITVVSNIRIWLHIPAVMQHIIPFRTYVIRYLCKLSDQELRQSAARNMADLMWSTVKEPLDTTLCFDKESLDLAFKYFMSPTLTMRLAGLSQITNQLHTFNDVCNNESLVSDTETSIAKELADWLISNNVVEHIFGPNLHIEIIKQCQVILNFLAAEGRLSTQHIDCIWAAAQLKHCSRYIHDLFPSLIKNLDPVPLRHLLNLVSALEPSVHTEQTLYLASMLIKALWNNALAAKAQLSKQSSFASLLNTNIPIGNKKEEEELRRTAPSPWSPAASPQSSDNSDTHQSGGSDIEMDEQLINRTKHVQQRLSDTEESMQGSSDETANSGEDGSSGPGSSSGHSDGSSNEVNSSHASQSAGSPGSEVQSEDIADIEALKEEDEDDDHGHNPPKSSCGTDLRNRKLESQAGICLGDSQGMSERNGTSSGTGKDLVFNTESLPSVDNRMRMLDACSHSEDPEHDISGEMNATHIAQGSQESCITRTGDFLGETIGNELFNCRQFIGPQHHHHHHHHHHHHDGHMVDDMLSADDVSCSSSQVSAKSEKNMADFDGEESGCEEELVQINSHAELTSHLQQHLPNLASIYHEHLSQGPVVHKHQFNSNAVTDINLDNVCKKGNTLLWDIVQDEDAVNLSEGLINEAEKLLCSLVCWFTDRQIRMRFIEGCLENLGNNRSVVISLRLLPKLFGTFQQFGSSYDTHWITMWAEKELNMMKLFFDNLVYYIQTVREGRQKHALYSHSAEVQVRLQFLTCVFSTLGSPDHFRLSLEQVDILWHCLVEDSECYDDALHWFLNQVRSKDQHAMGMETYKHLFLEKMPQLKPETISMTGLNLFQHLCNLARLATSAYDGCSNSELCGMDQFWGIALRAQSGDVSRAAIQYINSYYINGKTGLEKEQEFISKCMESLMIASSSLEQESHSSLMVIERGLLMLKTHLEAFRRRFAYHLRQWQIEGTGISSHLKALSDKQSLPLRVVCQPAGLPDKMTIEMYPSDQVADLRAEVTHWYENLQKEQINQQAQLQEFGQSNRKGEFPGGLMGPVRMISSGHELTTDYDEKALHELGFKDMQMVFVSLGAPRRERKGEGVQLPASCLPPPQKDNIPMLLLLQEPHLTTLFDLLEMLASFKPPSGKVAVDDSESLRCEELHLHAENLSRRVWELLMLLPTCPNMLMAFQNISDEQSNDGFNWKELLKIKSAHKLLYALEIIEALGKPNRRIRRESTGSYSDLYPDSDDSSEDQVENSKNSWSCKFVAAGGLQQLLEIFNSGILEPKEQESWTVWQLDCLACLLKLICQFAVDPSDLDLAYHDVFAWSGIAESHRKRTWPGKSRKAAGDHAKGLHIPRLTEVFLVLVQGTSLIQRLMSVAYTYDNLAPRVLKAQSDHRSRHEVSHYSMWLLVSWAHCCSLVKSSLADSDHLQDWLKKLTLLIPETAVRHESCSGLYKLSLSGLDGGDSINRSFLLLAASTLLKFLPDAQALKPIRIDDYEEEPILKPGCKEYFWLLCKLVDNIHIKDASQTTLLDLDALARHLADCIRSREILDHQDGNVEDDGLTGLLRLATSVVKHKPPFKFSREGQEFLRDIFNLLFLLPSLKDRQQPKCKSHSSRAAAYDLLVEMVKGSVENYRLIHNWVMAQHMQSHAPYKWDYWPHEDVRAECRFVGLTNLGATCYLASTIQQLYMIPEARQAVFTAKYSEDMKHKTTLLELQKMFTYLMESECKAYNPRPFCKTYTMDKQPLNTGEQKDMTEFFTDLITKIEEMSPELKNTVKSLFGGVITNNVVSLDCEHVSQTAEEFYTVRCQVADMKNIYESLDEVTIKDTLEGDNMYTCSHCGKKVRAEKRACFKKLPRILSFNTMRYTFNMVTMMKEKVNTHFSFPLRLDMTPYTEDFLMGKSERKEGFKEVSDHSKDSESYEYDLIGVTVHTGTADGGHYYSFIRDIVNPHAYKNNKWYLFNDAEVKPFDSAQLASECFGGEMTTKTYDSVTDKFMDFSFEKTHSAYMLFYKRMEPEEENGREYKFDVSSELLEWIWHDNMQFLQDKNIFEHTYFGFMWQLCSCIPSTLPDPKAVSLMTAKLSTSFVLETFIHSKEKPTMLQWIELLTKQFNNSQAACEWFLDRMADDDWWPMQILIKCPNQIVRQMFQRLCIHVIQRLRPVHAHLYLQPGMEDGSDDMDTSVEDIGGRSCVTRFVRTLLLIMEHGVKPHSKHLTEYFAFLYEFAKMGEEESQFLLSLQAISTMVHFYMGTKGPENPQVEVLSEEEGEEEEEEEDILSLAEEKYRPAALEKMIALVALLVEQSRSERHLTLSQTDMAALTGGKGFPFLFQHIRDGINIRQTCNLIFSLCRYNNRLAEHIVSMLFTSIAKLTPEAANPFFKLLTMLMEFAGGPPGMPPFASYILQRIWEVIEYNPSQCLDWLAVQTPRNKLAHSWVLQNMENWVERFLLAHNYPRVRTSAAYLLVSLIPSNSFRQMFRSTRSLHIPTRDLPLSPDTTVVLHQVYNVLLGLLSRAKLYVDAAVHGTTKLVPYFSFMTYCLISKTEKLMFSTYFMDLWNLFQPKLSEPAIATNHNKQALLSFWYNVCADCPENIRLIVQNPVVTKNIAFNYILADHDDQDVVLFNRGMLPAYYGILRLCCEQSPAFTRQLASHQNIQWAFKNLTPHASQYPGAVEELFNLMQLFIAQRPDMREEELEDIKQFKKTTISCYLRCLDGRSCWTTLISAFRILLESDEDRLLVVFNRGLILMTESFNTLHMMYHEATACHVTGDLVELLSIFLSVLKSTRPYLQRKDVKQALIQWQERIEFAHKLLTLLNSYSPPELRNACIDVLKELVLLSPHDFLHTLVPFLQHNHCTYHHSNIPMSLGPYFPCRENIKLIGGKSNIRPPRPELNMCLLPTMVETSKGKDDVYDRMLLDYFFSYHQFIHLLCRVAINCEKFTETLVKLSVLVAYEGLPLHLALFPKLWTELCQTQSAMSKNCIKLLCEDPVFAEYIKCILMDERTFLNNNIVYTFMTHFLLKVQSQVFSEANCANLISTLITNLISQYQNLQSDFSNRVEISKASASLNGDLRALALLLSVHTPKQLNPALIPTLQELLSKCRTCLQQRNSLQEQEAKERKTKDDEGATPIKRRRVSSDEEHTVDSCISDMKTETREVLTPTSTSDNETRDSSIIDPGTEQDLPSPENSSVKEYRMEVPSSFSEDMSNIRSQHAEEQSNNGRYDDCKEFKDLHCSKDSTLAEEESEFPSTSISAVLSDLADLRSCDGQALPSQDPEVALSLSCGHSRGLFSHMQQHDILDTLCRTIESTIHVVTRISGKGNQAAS
In short: (§1)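 In triplicate, 495 µg of HEK293T lysate per sample was incubated with fragment at 200 µM or vehicle for 3 h. Biotin-Ahx-Ub-VS was then added to 0.5 µM final for 1 h, and labelled DUBs were captured with NeutrAvidin, digested with LysC and trypsin, and measured by diaPASEF LC-MS/MS. Data are average log2 fragment/vehicle ratios by unpaired t-test from global-median-normalised Spectronaut label-free quantities, restricted to proteins with ≥2 unique peptides.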

[2] = target: T1, USP36 (UniProt Q9P275)
T1 sequence (whole entry): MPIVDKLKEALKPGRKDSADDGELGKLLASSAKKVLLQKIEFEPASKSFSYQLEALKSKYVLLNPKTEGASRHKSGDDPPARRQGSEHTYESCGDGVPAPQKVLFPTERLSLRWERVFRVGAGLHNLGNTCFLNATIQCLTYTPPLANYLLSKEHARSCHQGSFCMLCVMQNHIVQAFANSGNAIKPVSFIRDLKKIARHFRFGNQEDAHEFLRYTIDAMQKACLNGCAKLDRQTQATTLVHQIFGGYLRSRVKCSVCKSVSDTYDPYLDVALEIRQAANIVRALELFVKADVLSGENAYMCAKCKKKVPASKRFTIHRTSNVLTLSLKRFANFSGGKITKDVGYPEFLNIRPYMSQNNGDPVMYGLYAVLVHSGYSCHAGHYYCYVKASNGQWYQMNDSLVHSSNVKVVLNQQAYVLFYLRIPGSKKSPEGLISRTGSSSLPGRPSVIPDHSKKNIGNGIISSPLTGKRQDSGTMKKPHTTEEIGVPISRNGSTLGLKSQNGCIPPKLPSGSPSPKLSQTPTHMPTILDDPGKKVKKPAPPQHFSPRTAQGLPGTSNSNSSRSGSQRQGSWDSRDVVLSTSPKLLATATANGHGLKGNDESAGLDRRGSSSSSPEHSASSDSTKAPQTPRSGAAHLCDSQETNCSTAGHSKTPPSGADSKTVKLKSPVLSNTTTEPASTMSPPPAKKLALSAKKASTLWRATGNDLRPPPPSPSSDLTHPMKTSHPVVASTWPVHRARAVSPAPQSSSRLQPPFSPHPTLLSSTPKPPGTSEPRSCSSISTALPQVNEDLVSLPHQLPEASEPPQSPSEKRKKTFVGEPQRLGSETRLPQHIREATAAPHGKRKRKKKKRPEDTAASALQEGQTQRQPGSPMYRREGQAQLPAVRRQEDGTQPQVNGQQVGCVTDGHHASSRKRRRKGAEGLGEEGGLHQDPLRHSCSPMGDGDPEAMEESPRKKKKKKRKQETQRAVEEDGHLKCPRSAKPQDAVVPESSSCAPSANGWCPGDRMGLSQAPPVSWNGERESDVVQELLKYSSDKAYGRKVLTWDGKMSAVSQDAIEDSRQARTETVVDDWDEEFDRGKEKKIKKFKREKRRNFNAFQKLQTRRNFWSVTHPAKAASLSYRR
In short: as §1

[3] = target: T2, USP38 (UniProt Q8NB14)
T2 sequence (whole entry): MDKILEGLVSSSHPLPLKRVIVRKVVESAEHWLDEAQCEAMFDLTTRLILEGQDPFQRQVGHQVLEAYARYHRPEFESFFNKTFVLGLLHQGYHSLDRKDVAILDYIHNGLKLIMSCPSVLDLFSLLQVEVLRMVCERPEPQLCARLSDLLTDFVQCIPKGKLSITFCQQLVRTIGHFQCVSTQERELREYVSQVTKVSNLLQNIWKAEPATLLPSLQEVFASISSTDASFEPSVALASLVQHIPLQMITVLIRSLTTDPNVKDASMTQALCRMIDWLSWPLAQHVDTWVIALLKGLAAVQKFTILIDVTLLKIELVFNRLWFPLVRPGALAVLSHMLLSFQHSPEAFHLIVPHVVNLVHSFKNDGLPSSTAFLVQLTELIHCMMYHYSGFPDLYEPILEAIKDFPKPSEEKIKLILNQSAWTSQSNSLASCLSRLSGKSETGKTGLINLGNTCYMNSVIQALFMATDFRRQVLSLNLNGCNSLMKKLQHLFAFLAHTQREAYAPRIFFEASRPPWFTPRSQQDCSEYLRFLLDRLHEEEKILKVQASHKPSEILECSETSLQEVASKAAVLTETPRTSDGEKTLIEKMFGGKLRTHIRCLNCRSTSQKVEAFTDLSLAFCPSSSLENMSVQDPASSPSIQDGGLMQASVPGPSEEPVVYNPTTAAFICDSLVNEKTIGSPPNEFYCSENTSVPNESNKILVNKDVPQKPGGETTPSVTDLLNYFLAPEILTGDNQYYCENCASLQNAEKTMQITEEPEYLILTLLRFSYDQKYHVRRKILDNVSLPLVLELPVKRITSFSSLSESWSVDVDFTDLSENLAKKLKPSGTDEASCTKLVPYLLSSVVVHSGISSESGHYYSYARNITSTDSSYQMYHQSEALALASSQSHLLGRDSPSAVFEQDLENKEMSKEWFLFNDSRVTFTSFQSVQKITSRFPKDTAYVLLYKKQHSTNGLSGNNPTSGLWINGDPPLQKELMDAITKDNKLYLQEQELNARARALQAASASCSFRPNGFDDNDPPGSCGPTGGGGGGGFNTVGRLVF
In short: as §1

[4] = target: T3, USP39 (UniProt Q53GS9)
T3 sequence (whole entry): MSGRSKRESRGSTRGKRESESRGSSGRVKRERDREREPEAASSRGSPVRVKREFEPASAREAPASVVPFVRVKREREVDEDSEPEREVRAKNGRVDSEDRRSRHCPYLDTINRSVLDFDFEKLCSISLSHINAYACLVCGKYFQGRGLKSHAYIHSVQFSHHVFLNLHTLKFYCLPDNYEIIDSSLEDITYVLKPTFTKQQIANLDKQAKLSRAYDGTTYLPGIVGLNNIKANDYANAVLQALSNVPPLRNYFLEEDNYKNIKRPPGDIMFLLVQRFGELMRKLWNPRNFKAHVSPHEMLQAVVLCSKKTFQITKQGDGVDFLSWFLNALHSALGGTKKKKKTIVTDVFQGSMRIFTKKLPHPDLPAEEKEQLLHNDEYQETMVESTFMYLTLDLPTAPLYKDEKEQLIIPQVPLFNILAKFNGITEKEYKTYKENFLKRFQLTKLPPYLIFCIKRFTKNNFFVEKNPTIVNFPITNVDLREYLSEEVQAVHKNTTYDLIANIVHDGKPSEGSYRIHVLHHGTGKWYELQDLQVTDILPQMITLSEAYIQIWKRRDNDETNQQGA
In short: as §1

[5] = target: T4, USP4 (UniProt Q13107)
T4 sequence (whole entry): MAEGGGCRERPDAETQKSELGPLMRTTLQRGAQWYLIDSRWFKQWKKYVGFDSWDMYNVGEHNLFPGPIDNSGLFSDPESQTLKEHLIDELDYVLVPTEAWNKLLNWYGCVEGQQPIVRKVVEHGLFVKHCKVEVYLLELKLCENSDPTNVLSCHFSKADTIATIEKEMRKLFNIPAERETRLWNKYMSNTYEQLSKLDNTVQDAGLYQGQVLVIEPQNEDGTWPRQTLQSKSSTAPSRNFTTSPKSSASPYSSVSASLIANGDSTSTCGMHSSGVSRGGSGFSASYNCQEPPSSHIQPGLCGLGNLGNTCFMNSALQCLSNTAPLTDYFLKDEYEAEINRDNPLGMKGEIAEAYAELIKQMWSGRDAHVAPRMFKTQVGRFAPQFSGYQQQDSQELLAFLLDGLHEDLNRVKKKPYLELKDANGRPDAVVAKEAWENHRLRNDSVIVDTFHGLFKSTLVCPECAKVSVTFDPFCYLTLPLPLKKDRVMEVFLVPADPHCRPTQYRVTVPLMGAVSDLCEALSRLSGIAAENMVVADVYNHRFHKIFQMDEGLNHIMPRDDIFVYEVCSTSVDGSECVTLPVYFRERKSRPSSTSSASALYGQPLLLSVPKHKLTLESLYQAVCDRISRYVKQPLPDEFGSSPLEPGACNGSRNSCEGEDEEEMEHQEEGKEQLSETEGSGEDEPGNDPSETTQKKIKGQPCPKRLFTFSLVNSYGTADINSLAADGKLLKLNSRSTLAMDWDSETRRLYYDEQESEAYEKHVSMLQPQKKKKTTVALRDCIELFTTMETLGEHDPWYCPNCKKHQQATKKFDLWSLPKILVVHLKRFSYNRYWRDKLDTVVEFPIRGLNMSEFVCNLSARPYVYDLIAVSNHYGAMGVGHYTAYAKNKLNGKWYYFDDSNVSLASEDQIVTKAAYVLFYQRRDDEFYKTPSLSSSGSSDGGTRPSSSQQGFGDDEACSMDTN
In short: as §1

Measured: log2 ratio of Biotin-Ahx-Ub-VS probe labelling

O=C(CCl)NCc1ccc2c(c1)OCO2
inactive: [1] 0.112 | [2] 0.129 | [3] -0.0864 | [4] 0.0456 | [5] 0.0604
